# Data from a collection of fitness landscapes (doi:10.1126/science.1257360).
# Whole data set: some 140,000 sequences, median “enrichment ratio after two sorts for PhoP signalling” near 0, cut for the highest 2% near 11. The full list was thinned out, with the highest values kept by preference.
# B1: PhoQ; a variant is named by its letters at X, in order, P23837 (parent)
# chain: MKKLLRLFFPLSLRVRFLLATAAVVLVLSLAYGMVALIGYSVSFDKTTFRLLRGESNLFYTLAKWENNKLHVELPENIDKQSPTMTLIYDENGQLLWAQRDVPWLMKMIQPDWLKSNGFHEIEADVNDTSLLLSGDHSIQQQLQEVREDDDDAEMTHSVAVNVYPATSRMPKLTIVVVDTIPVELKSSYMVWSWFIYVLSANLLLVIPLLWVAAWWSLRPIEALAKEVRELEEHNRELLNPATTRELTSLVRNLNRLLKSERERYDKYRTTLTDLTHSLKTPLXXLQXXLRSLRSEKMSVSDAEPVMLEQISRISQQIGYYLHRASMRGGTLLSRELHPVAPLLDNLTSALNKVYQRKGVNISLDISPEISFVGEQNDFVEVMGNVLDNACKYCLEFVEISARQTDEHLYIVVEDDGPGIPLSKREVIFDRGQRVDTLRPGQGVGLAVAREITEQYEGKIVAGESMLGGARMEVIFGRQHSAPKDE
# Variants of: B1
# Assay: enrichment ratio after two sorts for PhoP signalling (ratio (wild type AVST 3.29)); higher = more functional
# Conditions: with PhoP (E. coli)
row,Variant,enrichment ratio
1,IYCG,≤ 0.25
2,MGYI,13.6
3,TGYS,1.45
4,MGDR,≤ 0.25
5,TGHL,7.55
6,GGHL,≤ 0.25
7,MGHI,19.7
8,MGWA,≤ 0.25
9,MGHF,0.887
10,MGHL,19.3
11,MGYD,≤ 0.25
12,MGYS,12.2
13,MGYK,≤ 0.25
14,EVSV,≤ 0.25
15,VKDT,≤ 0.25
16,DASS,≤ 0.25
17,QDGG,≤ 0.25
18,NITL,≤ 0.25
19,KATL,≤ 0.25
20,TATL,16.3
21,FSTL,4.4
22,TMTL,20.9
23,NATL,≤ 0.25
24,TYTL,15.2
25,SPTL,≤ 0.25
26,TVTL,15.2

row,Variant,enrichment ratio
1,GYTL,≤ 0.25
2,RYTL,≤ 0.25
3,KSTL,≤ 0.25
4,AVIL,1.98
5,LGEK,≤ 0.25
6,DFEL,≤ 0.25
7,FLSP,≤ 0.25
8,RASH,≤ 0.25
9,GGTL,5.81
10,NGTL,≤ 0.25
11,CFTL,15.7
12,CITL,≤ 0.25
13,TGTL,13.5
14,CMTL,≤ 0.25
15,FIIG,≤ 0.25
16,YFRE,≤ 0.25
17,AILE,2.65
18,HKLE,≤ 0.25
19,TKLE,12.7
20,AHLE,12.9
21,YALE,14.7
22,YEVE,≤ 0.25
23,YELE,13.8
24,NHLE,≤ 0.25
25,FTLE,5.91
26,MKLE,≤ 0.25

row,Variant,enrichment ratio
1,QPLE,≤ 0.25
2,KALE,≤ 0.25
3,PLTV,≤ 0.25
4,YFSG,≤ 0.25
5,RYRE,≤ 0.25
6,SNND,≤ 0.25
7,GKDT,≤ 0.25
8,PQNK,≤ 0.25
9,KRMQ,≤ 0.25
10,MTHV,≤ 0.25
11,MEHV,14.3
12,MEMV,14.8
13,MKMV,≤ 0.25
14,KKMS,≤ 0.25
15,AKMG,18.6
16,YYHV,≤ 0.25
17,MEMS,63.4
18,MEMW,≤ 0.25
19,MKMS,≤ 0.25
20,ADMG,≤ 0.25
21,AIMG,6.65
22,VCGT,≤ 0.25
23,VPIR,≤ 0.25
24,IAQH,≤ 0.25
25,SNQM,9.41
